# Data: ChEMBL document CHEMBL1201862, “PubChem BioAssay data set” (2004)
# The whole screen tested about 400,000 compounds, of which about 3,700 (0.93%) were called active. Not shown: some 3% with an inconclusive outcome. The calls are words filed in the database; no cut-off is given here. Many of the other results were omitted from the sample, so actives are more common in it than they were.
# Target: T1, Vitamin D3 receptor (Homo sapiens) (UniProt P11473)
# T1 sequence (whole entry): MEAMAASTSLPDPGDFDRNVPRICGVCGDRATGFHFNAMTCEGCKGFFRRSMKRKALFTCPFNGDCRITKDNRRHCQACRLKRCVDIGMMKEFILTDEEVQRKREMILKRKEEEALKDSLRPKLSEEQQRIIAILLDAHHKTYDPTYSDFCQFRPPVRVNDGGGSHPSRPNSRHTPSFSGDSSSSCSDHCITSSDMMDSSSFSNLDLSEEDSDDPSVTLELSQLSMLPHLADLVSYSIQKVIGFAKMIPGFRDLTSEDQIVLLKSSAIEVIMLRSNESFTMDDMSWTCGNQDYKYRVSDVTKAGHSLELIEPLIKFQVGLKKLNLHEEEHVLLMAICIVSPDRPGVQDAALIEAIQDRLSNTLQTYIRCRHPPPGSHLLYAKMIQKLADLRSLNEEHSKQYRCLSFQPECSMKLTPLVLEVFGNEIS
# Test: Inhibitors of the vitamin D receptor (VDR): qHTS. [Related pubchem assays (depositor defined):AID504855]
# Assay type: functional
row,SMILES,Potency
1,CCCc1nnc(NC(=O)C2C(=O)c3cccc4c3N(CC4)C2=O)s1 (stereo not drawn),79.4 µM (active)
2,O=C(/C=C/c1ccc(Cl)cc1)c1cccs1,3.16 µM (active)
3,COc1ccccc1/C=C/C(=O)c1cccs1,25.1 µM (active)
